# Assay results: PubChem BioAssay (NCATS)
# A number with no mark means an inactive call. Records with an inconclusive call do not appear. Where a call stands in place of a potency, no number is given. The source made the active and inactive calls. Unless noted, calls come from the whole dose curve; as a rule, active = well fitted curve in the direction sought with a large enough effect; inconclusive = small, poorly fitted or top-dose-only effect, or another doubt; inactive = no such curve, though single readings can be large; an effect the other way counts as inactive or inconclusive.
# Key:
# [1] = biological target: Cytochrome P450 2D6 (Homo sapiens) (UniProt P10635); test: Cytochrome P450 family 2 subfamily D member 6 (CYP2D6) small molecule antagonists: luciferase biochemical (cell-free) qHTS assay (AID 1645840; active = well fitted curve in the direction sought with a large enough effect in the repeat runs; an effect the other way counts as inactive or inconclusive; note: nearly all actives have a fitted effect of over 55% in size); details: P450-Glo CYP2D6 enzyme, luciferin luminescence, 1 h; series mostly up to 57.4 µM
# Outline: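 P450-Glo CYP2D6 system: proluciferin substrate converted by enzyme to luciferin, read by luminescence proportional to activity. Enzyme-substrate mix with compound 10 min at room temperature, then NADPH regeneration 1 h before detection reagent.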
# [2] = biological target: Cytochrome P450 2C9 (Homo sapiens) (UniProt P11712); test: Cytochrome P450 family 2 subfamily C member 9 (CYP2C9) small molecule antagonists: luciferase biochemical (cell-free) qHTS assay (AID 1645842; active = well fitted curve in the direction sought with a large enough effect in the repeat runs; an effect the other way counts as inactive or inconclusive; note: nearly all actives have a fitted effect of over 55% in size; note: potency is the fitted concentration of half-maximal effect); details: P450-Glo CYP2C9 enzyme assay, luciferin luminescence; series mostly up to 57.4 µM
# Outline: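 P450-Glo CYP2C9 system: proluciferin substrate with enzyme in mix containing 0.4% BSA, 10 min at room temperature, then NADPH regeneration solution added and incubated 1 h at 37C. Detection reagent stopped reaction; luminescence read after 20 min as RLU.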
# [3] = biological target: Glutathione peroxidase 1 (Homo sapiens) (UniProt P07203); test: Primary qHTS Assay for Inhibitors of Recombinant Selenoprotein Glutathione Peroxidase 1 (GPX1) (AID 1845191); details: recombinant GPX1, GR-coupled NADPH fluorescence, 15 min; series mostly up to 48.8 µM; note: nearly all actives have a fitted effect of over 65% in size
# Outline: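 NADPH consumption tracked by fluorescence at 340/450 nm between t=0 and t=15 min, room temperature. Final mix: 10 nM GPX1, 100 nM glutathione reductase, 1 mM GSH, 0.5 mM NADPH, 0.5 mM cumene hydroperoxide, 0.01% BSA; 30 min compound–enzyme preincubation.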
# [4] = biological target: Phospholipid hydroperoxide glutathione peroxidase GPX4 (Homo sapiens) (UniProt P36969); test: Primary qHTS Assay for Inhibitors of Recombinant Selenoprotein Glutathione Peroxidase 4 (GPX4) (AID 1845192); details: recombinant GPX4, GR-coupled NADPH fluorescence, 15 min; series mostly up to 50 µM; note: nearly all actives have a fitted effect of over 65% in size
# Outline: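 NADPH consumption followed by fluorescence at 340/450 nm, t=0 and after 15 min at room temperature. Reaction started with cumene hydroperoxide (0.5 mM final) after 30 min compound–GPX4 preincubation; final 200 nM GPX4, 100 nM GR, 1 mM GSH, 0.5 mM NADPH.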
# [5] = qHTS for Inhibitors of the vitamin D receptor (VDR): Hit Validation using a Texas Red Assay (AID 602201); details: VDR coregulator binding, Texas Red fluorescence polarization; agonist-bound VDR ligand-binding domain; note: potency is the fitted concentration of half-maximal effect
# Outline: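 After a 2-hour room-temperature incubation, polarization of Texas-Red emission was read (Ex 595 nm/Em 615 nm). Final mix contained 7 nM Texas Red, 1.5 uM VDR-LBD and LG19078.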
# [6] = HepG2 viability counterscreen (readout 2: ATP content) against the NCATS DSHEA and TCM libraries (AID 1794840); details: ATP content luminescence; series mostly up to 27.3 µM
# Outline: (§1)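 Same wells read twice: first fluorescence from cleaved GF-AFC substrate (25 uM final, 30 min, 37C) for live-cell protease, then CellTiter-Glo luminescence after 30 min at room temperature for ATP. HepG2 cells were exposed ~24 h to substances.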
# [7] = HepG2 viability counterscreen (readout 1: protease activity) against the NCATS DSHEA and TCM libraries (AID 1794841); details: qHTS concentration series; series mostly up to 27.3 µM;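 note: cells exposed to compounds for about 24 h before the protease read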
# Outline: as §1
# [8] = biological target: Cytochrome P450 3A4 (Homo sapiens) (UniProt P08684); test: qHTS for inhibitors of CYP3A4 against the NCATS DSHEA and TCM libraries (AID 1919971); details: recombinant CYP3A4 enzyme activity, luminescence qHTS; series mostly up to 34.1 µM;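 note: inhibition lowers luminescence from luciferin made by CYP3A4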
# Outline: (§2)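 Concentration-response screening with isoform-matched pro-luciferin substrates. The CYP reaction was initiated by NADPH regenerating solution and ran 30-45 min in darkness at room temperature.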
# [9] = biological target: Cytochrome P450 2D6 (Homo sapiens) (UniProt P10635); test: qHTS for inhibitors of CYP2D6 against the NCATS DSHEA and TCM libraries (AID 1919972); details: CYP2D6 enzymatic inhibition, luminescence qHTS; series mostly up to 34.1 µM
# Outline: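 CYP2D6 enzyme with pro-luciferin substrate in manufacturer buffer (typically 100 mM KPO4), preincubated 15 min RT with substances (most at 19.5 nM upward); NADPH regeneration system (1x) started 30–45 min RT reaction; P450-Glo luminescence read after 30 min; quinidine as intraplate control.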
# [10] = biological target: Cytochrome P450 2C9 (Homo sapiens) (UniProt P11712); test: qHTS for inhibitors of CYP2C9 against the NCATS DSHEA and TCM libraries (AID 1919973); details: recombinant CYP2C9 enzyme activity, luminescence; series mostly up to 34.1 µM;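 note: luminogenic pro-luciferin CYP2C9 substrate turned into luciferin with NADPH regeneration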
# Outline: as §2
# [11] = biological target: Cytochrome P450 2C19 (Homo sapiens) (UniProt P33261); test: qHTS for inhibitors of CYP2C19 against the NCATS DSHEA and TCM libraries (AID 1919974); details: CYP2C19 enzyme inhibition, luminescence qHTS; series mostly up to 34.1 µM;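 note: luminescence from luciferin released by CYP2C19 oxidation of a pro-luciferin substrate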
# Outline: as §2
# [12] = KB-3-1 P-gp reporter qHTS against the NCATS DSHEA and TCM libraries (AID 1919975); details: KB-3-1 parental cells, CellTiter-Glo luminescence viability, 72 h; series mostly up to 26.1 µM
# Outline: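 KB-3-1 parental line, 1536-well qHTS: cells seeded, ~4 h attachment, pintool compound addition, ~72 h at 37C, then CellTiter-Glo, 30 min RT, luminescence. Concentration-response format.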
# [13] = biological target: Cytochrome P450 1A2 (Homo sapiens) (UniProt P05177); test: qHTS for inhibitors of CYPIA2 against the NCATS DSHEA and TCM libraries (AID 1919976); details: recombinant CYP1A2 enzyme activity, luminescence; series mostly up to 37 µM;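 note: light from luciferin formed by CYP1A2 from a pro-luciferin substrate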
# Outline: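 Enzyme and pro-luciferin substrate, or substrate alone as no-enzyme background, are pre-incubated with test samples for 15 min at room temperature. NADPH regeneration system (1x final) initiates a 30-45 min dark reaction; luciferase detection reagent follows before luminescence reading.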
# [14] = qHTS Counterscreen for compound interference against the NCATS DSHEA and TCM libraries (AID 1919978); details: firefly luciferase detection reagent interference, luminescence;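 note: compounds preincubated with 1 µM D-luciferin or buffer before detection reagent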
# Outline: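 Compounds, titrated from 19.5 nM to 39.8 uM final, were pinned onto 1 uM D-luciferin or plain 100 mM potassium phosphate. After 15 min at room temperature, luciferin detection reagent was added for 30 min before the luminescence read.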
# [15] = Dual reporter qHTS for agonist of Pregnane X Receptor (hPXR) against the NCATS DSHEA and TCM libraries: Fluorescence readout (AID 1920058); details: PXR dual reporter cells; series mostly up to 40 µM
# Outline: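 Cells were plated at 2000 per well and allowed to attach for 5 h. Test substances were pinned in and incubated roughly 24 h. CellTiter-Fluor was then added and fluorescence measured after 1 h.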
# [16] = biological target: Nuclear receptor subfamily 1 group I member 2 (Homo sapiens) (UniProt O75469); test: Dual reporter qHTS for agonist of Pregnane X Receptor (hPXR) against the NCATS DSHEA and TCM libraries: Luminescence readout (AID 1920059); details: hPXR dual reporter cells, luciferase luminescence agonist; series mostly up to 40 µM
# Outline: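 Luminescent PXR reporter read (ONE-Glo) after a CellTiter-Fluor viability read, following 24 h, 37C treatment of HepG2 cells stably carrying hPXR-Luc.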
# [17] = biological target: Nuclear receptor subfamily 1 group I member 2 (Homo sapiens) (UniProt O75469); test: Dual reporter qHTS for antagonist of Pregnane X Receptor (hPXR) against the NCATS DSHEA and TCM libraries: Luminescence Readout (AID 1920060); details: hPXR dual reporter cells, luciferase luminescence, antagonist mode; series mostly up to 40 µM;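 note: HepG2 cells carrying hPXR luciferase reporter stimulated with rifampicin at 2 µM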
# Outline: (§3)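 Antagonist mode: rifampicin 2 uM final co-added with compounds to hPXR-LucHepG2 cells for 24 h at 37C. Viability by CellTiter-Fluor, Ex/Em 405/540 nm, 1 h; reporter by ONE-Glo luminescence.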
# [18] = Dual reporter qHTS for antagonist of Pregnane X Receptor (hPXR) against the NCATS DSHEA and TCM libraries: Fluorescence Readout (AID 1920061); details: PXR dual reporter cells, antagonist mode; series mostly up to 40 µM
# Outline: as §3
# Sequence of Phospholipid hydroperoxide glutathione peroxidase GPX4 (Homo sapiens) (P36969 whole entry, looked up): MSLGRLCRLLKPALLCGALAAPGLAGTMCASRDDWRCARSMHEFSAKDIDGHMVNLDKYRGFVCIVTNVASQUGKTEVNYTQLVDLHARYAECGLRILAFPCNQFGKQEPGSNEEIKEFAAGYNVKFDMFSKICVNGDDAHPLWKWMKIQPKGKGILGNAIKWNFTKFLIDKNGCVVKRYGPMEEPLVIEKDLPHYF
# Sequence of Glutathione peroxidase 1 (Homo sapiens) (P07203 whole entry, looked up): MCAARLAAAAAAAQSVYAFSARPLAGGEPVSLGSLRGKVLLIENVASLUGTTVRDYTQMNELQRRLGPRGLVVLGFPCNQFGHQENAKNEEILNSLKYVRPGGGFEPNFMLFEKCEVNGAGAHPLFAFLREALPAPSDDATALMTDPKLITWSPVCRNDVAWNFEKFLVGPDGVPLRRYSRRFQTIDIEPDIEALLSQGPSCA
# Sequence of Cytochrome P450 2D6 (Homo sapiens) (P10635 whole entry, looked up): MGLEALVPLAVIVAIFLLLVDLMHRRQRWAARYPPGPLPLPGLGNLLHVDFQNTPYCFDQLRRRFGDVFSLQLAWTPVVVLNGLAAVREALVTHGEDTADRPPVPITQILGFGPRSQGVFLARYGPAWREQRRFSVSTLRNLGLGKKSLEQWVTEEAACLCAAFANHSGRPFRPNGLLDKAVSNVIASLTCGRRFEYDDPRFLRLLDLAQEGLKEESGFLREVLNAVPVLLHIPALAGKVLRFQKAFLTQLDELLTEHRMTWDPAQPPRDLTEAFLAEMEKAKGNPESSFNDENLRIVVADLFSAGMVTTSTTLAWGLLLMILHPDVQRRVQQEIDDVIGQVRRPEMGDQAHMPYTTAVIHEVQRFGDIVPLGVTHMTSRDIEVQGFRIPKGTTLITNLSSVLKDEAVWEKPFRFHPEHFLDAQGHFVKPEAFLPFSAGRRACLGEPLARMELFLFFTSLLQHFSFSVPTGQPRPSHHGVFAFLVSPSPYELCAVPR
# Sequence of Cytochrome P450 2C9 (Homo sapiens) (P11712 whole entry, looked up): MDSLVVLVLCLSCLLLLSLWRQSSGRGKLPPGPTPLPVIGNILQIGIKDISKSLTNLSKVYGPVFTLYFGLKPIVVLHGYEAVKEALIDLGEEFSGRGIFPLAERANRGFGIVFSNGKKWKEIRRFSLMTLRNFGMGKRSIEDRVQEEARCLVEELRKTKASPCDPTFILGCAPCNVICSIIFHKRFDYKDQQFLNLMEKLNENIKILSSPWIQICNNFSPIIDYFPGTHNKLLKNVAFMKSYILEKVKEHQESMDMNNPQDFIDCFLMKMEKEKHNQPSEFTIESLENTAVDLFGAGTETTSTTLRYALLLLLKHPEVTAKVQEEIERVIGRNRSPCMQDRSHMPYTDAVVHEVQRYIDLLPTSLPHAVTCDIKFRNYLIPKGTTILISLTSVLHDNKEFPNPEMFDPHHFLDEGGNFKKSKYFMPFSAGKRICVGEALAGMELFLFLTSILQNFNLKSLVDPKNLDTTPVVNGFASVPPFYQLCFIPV
# Sequence of Nuclear receptor subfamily 1 group I member 2 (Homo sapiens) (O75469 whole entry, looked up): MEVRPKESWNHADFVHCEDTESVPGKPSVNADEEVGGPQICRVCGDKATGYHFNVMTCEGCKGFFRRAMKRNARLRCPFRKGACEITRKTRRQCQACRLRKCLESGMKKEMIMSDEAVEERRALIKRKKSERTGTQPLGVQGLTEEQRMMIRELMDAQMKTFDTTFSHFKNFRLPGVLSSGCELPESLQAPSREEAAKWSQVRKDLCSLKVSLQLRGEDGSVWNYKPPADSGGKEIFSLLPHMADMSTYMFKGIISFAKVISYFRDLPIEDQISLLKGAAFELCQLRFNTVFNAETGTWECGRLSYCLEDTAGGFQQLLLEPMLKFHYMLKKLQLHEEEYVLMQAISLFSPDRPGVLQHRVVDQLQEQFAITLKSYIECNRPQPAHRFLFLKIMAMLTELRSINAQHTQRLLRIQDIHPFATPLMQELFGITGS
# Sequence of Cytochrome P450 1A2 (Homo sapiens) (P05177 whole entry, looked up): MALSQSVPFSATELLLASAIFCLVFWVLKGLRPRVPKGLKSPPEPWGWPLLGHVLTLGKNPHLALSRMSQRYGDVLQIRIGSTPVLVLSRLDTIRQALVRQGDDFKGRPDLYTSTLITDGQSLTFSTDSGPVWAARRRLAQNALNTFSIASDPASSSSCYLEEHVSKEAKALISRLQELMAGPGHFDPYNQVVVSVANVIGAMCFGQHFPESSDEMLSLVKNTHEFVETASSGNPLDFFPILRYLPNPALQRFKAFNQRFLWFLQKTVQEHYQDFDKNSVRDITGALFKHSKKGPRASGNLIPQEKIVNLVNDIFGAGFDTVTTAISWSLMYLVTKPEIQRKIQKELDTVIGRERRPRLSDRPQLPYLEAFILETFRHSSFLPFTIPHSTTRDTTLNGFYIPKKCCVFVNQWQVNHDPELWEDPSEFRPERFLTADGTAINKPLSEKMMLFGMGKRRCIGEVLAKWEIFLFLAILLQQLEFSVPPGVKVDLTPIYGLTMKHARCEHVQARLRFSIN
# Sequence of Cytochrome P450 2C19 (Homo sapiens) (P33261 whole entry, looked up): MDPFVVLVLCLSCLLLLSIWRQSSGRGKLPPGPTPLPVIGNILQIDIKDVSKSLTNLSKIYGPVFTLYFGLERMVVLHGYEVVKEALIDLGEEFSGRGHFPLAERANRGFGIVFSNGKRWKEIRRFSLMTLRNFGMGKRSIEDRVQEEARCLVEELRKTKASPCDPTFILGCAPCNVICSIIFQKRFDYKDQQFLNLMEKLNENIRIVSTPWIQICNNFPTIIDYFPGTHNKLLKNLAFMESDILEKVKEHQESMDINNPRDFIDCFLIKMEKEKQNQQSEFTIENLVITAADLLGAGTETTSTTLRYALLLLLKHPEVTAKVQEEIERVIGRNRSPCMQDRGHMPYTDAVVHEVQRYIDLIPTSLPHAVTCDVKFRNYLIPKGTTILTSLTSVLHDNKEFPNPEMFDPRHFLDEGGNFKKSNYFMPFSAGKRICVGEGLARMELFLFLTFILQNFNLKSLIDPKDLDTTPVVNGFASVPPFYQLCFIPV
# Sequence of Cytochrome P450 3A4 (Homo sapiens) (P08684 whole entry, looked up, canonical isoform): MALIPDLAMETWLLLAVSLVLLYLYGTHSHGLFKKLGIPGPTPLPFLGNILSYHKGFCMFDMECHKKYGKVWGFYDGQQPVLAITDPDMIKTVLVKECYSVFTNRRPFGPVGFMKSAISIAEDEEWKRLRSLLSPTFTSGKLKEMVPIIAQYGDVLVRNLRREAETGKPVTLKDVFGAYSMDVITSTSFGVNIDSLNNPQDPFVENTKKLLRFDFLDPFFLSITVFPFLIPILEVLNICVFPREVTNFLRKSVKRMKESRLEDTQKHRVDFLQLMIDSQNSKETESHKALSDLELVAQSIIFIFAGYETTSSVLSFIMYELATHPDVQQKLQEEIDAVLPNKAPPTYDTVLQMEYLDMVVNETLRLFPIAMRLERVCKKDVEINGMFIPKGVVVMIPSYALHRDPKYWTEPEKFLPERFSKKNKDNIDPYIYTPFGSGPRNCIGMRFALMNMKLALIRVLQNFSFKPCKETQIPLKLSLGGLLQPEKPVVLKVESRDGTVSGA
structure (smiles),measurement,setting,value
CN(CCCCCCCCCCN(C)C(=O)Oc1cccc([N+](C)(C)C)c1)C(=O)Oc1cccc([N+](C)(C)C)c1,Potency,[1],inactive
same,Potency,[2],inactive
same,Potency,[3],inactive
same,Potency,[4],inactive
Cc1ccnc(NC(c2cc(C)ccc2O)c2ccc3cccnc3c2O)c1 (configuration not stated),Potency,[5],28.2 µM (active)
same,Potency,[1],inactive
same,Potency,[2],23.9 µM (active)
OCC=Cc1ccccc1,Potency,[1],inactive
same,outcome,[6],inactive
same,outcome,[7],inactive
same,Potency,[3],inactive
same,Potency,[4],inactive
same,outcome,[8],inactive
same,outcome,[9],inactive
same,outcome,[10],inactive
same,outcome,[11],inactive
same,outcome,[12],inactive
same,outcome,[13],inactive
same,max response,[14],2.25%
same,outcome,[15],inactive
same,outcome,[16],inactive
same,outcome,[17],inactive
same,outcome,[18],inactive
COc1ccc(C=CC(=O)O)cc1,Potency,[1],inactive
same,Potency,[2],inactive
same,Potency,[3],inactive
same,Potency,[4],inactive
